Experimental findings from ChEMBL document CHEMBL3988442, “University of Dundee, Small-Polar-MMV Screening Library” (2021) are described below.

The structures appear in SMILES notation. About 900 (1.7%) of roughly 53,000 compounds showed an effect of 50% or more. Only a selection was taken, and strong results are over-represented in it overall.

This test relates to Mycobacterium tuberculosis. Kind of test: Cornell - Phenotypic assay to identify agents that inhibit growth of Mycobacterium tuberculosis. The class given is functional. Set-up: scale not given: direction of the effect not stated beside the values. To be noted: 10 mM as filed; unlikely as a test dose.
In the case of `CCCNC(=O)CNC(=O)c1scnc1C`, the “Percent Effect” value came out at -19.92%.
As to `CNC(=O)c1cccc(C2CNCCN2C(=O)C2CCNCC2)c1` (configuration not stated), the “Percent Effect” value turned out to be 0.2477%.
The result for `CCn1nnc(NCc2ccc(-c3ccc(Br)cc3)o2)n1` reads 69.94%; that for `CNc1ccc(C2CN(c3nc(C)cc(C)n3)CCO2)nc1` (configuration not stated), 51.49%; that for `CCC(C)Oc1ccc(CNCCNC(C)=O)cc1OC` (configuration not stated), -42.04%.
Turning to `O=C(NCc1ccncc1)N1CC(Cc2ccccc2F)C1`, the “Percent Effect” value was determined as 8.731%.
To `Cc1cc(NC(=O)CN2CCCC2Cn2nc(C)nc2C)on1` (configuration not stated) belongs 9.67%.
Regarding `COC(=O)Cn1c(=O)nc2n1C(=O)N(c1cccc(C)c1)C2`, the “Percent Effect” value was 2.841%.
To `O=C(c1n[nH]c(=O)c2ccccc12)N1CCCCC1c1ccn[nH]1` (configuration not stated) belongs -33.63%; to `COc1ccccc1CN(C)C(=O)CN1CC(n2nc(C)cc2C)C1`, 65.44%.
`Cc1ccc(NC2CCN(C(=O)CCc3ccco3)CC2)nn1`: the “Percent Effect” value is 9.645%.
The result for `NC(=O)c1ccc(NC(=O)Cn2cc(I)cn2)cc1` reads 12.21%; that for `Clc1cccc(-c2cccc(N3CCC(NC4CCOCC4)CC3)c2)c1`, 72.63%.
In the case of `Nc1ncc(-c2ccc(F)cc2)c(C2CCCNC2)n1` (configuration not stated), the “Percent Effect” value is recorded as 2.627%.
Consider `CCC(NC(=O)Nc1ccc(OC)c(C)c1)c1noc(C)n1` (configuration not stated), for which the “Percent Effect” value was -4.83%.
To `O=C(O)C(F)(F)F.O=C1Nc2ccccc2C12CCN(Cc1nccs1)CC2` belongs -8.416%; to `O=C(NCC[S+]([O-])c1ccccc1)c1ccc2[nH]c(=O)[nH]c2c1` (configuration not stated), 15.24%; to `Cc1cccc(NS(=O)(=O)c2cnn(C)c2)c1C#N`, -1.344%.
To `CNc1ncc2c(n1)CN(CCc1ccc(Cl)cc1)C2=O` belongs 6.698%; to `CCCn1cc(C(=O)N2CCCC2(C)c2nc(C)cc(N)n2)cn1` (configuration not stated), -4.951%; to `Fc1cccc(N2CCCC3(CN(Cc4nccs4)CCO3)C2)c1.O=C(O)C(F)(F)F.O=C(O)C(F)(F)F` (configuration not stated), 39.92%.
To `COc1ccccc1N1CCC(CNCc2cccc(O)c2)C1` (configuration not stated) belongs 38.06%.
On to `Cc1noc(C(C)Nc2ccc3c(c2)CCC3)n1` (configuration not stated), for which the “Percent Effect” value turned out to be -0.4193%.
`COC(=O)Cc1cccc(NC(=O)Cc2ccon2)c1`: the “Percent Effect” value is reported as 10.84%.
For the compound `Cc1nc2c(Nc3cccc(C#N)c3)nc(N)nc2n1C`, the “Percent Effect” value is listed as 106.8%.
In the case of `Cc1cc(C)c(C(=O)N2CCCC(C(=O)CCc3ccccc3)C2)cn1` (configuration not stated), the “Percent Effect” value is given as 16%.
Consider `CC(C)NC(=O)[C@@]12CCO[C@@H]1CCN(Cc1ccc3c(c1)OCO3)C2.O=C(O)C(F)(F)F`, for which the “Percent Effect” value came out at -5.39%.
In the case of `CNc1cc(CCNC(=O)CC(C)C)nc(-c2ccccn2)n1`, the “Percent Effect” value was 53.37%.
With `CC1(CNC(=O)NCc2ccsc2)CCCS1` (configuration not stated), the “Percent Effect” value was 1.003%.
On to `O=C(c1cnco1)N1CCC(Cc2ccc3ncccc3c2)CC1`, for which the “Percent Effect” value is listed as 9.774%.
For the compound `NC(=O)c1c(-c2ccc(Cl)cc2)csc1NC(=O)CCC(=O)O`, the “Percent Effect” value worked out at -1.119%.
Take `CC(=O)c1cccc(NC(=O)Cn2nc(-c3cccs3)oc2=O)c1`: the “Percent Effect” value worked out at -19.71%.
For `O=C(C1CCOC1)N1C[C@@H]2CCN(C(=O)c3cscn3)[C@@H]2C1` (some centres not stated), the “Percent Effect” value was -35.62%.
For `O=C(NCCc1cc(N2CCOCC2)nc(N2CCCC2)n1)C1CC1`, the “Percent Effect” value was 50.32%.
Consider `CC(C)(C)OC(=O)N1CCn2c(nnc2C2CCCNC2)C1` (configuration not stated), for which the “Percent Effect” value is reported as -27.32%.
In the case of `Br.Cc1ccc(N(CC(=O)c2ccc(Br)cc2)C2=NCCCCC2)cc1`, the “Percent Effect” value came out at 102.8%.
For `COc1cccc(CC(=O)N2CCCC2c2nc(C)c(F)c(O)n2)c1` (configuration not stated), the “Percent Effect” value is recorded as -107.1%.
As for `Cn1cccc1CN(C(=O)Cc1cccs1)C1CC1`, the “Percent Effect” value was 91.3%.
`CN1C(=O)C2(CC(=O)Nc3[nH]ncc32)c2ccc(F)cc21` (configuration not stated): the “Percent Effect” value is given as 10.37%.
With `Cc1csc(N2CCN(C(=O)c3c(C)oc(C)c3C)CC2)n1`, the “Percent Effect” value is reported as 16.26%.
To `CCOCCNc1nc(C2CCCC2)nc2c1cnn2C` belongs 15.61%.
Take `COc1cc(C(=O)NS(=O)(=O)c2ccc(C#N)cc2)ccc1C`: the “Percent Effect” value is -19.49%.
For the compound `Cc1ccc(C2CSCCN2C(=O)c2cc(C(N)=O)cs2)o1` (configuration not stated), the “Percent Effect” value is listed as 23.87%.
On to `CCN(CC)CCNS(=O)(=O)c1cccc(CSC)c1`, for which the “Percent Effect” value stood at 5.575%.
On to `Cc1cc(C)n(CC2CN(Cc3cccc(C#N)c3)CCO2)n1` (configuration not stated), for which the “Percent Effect” value worked out at 14.78%.
Turning to `COc1cccc(CN(C)Cc2c(C)noc2C)c1OC`, the “Percent Effect” value is listed as -9.272%.
In the case of `CCOCCC1(CNC(=O)c2ccsc2)CCC1`, the “Percent Effect” value is recorded as 23.41%.
In the case of `CCCn1ncc(-c2ccnc(N[C@@H]3C[C@@H]4CC[C@H]3C4)n2)c1C`, the “Percent Effect” value came out at 88.15%.
As to `CC(C)(C)Oc1ccc(NCC(=O)NCc2ccco2)cc1`, the “Percent Effect” value is recorded as 108%.
For the compound `CCNCCOc1ccc(-c2cc(N)nc3[nH]ccc23)cc1`, the “Percent Effect” value is 21.99%.
For the compound `COc1ccc2c(c1)C(=O)N(C)C1(CCN(C(=O)OC(C)(C)C)CC1)N2`, the “Percent Effect” value came to 105.8%.
To `CCCn1nccc1C(=O)Nc1nc(C)c(C)s1` belongs 63.52%; to `O=C(O)C(F)(F)F.O=C(O)C(F)(F)F.O=C(c1cccnc1)N1CCC[C@]2(C[C@H](Oc3ncccc3F)CO2)C1`, -30.18%; to `COc1ccccc1OC1CCN(c2nccc(N)n2)CC1`, -15.16%.
Consider `Cc1cc(C2CCCN(C(=O)COc3ccc(F)cc3)C2)n[nH]1` (configuration not stated), for which the “Percent Effect” value stood at 21.79%.
`CS(=O)(=O)N1CC(c2n[nH]c3ncccc23)C1`: the “Percent Effect” value is -14.19%.
On to `O=C(CNc1ccccc1Cl)Nc1cc(-n2cnnn2)ccc1F`, for which the “Percent Effect” value is listed as 22.69%.
For the compound `COc1ccc(SCC2CNc3nc4ccccc4c(=O)n32)cc1` (configuration not stated), the “Percent Effect” value was 44.86%.
As to `CCC(=O)N1CCCCC1c1nc(CN(C)C(C)=O)cc(N(C)C)n1` (configuration not stated), the “Percent Effect” value is 49.36%.
With `O=C(NCCc1ccc(Cl)s1)N1CCS(=O)(=O)CC1`, the “Percent Effect” value is recorded as 3.625%.
For the compound `CC1c2cccn2CCN1C(=O)CCCc1nc(-c2ccco2)no1` (configuration not stated), the “Percent Effect” value is given as 8.285%.
The result for `O=C(c1cnco1)N1CCC(Cc2cnc3ccccc3c2)CC1` reads 64.83%.
With `Cc1cc2ccccc2n1CCC(=O)N1CCC[C@H]1C(N)=O`, the “Percent Effect” value is 9.96%.
The result for `CC(Cn1cccn1)NCc1csc(-c2ccc3c(c2)OCO3)n1` (configuration not stated) reads 59.29%; that for `Cc1nccc(C2(C)CCCNC2)n1.Cl.Cl` (configuration not stated), -29.52%; that for `Cc1noc(NC(=O)CCNC(=O)c2ccc(Br)cc2)n1`, -19.08%.
For the compound `CCOc1c(Br)cc(C2C3=C(COC3=O)Nc3[nH]nc(C)c32)cc1OC` (configuration not stated), the “Percent Effect” value was 33.99%.
Regarding `Cc1cnc(Nc2cccc(C3CCCN3Cc3cn(C)nc3C)n2)s1` (configuration not stated), the “Percent Effect” value is 23.5%.
As to `CNC(=O)C1CN(C(=O)c2cccs2)CCN(S(C)(=O)=O)C1` (configuration not stated), the “Percent Effect” value was 18.15%.
As for `O=C1CCC(=O)N1CCOc1nc(-c2ccccc2Cl)no1`, the “Percent Effect” value is 8.319%.
Take `CCc1nnc(Nc2cc(C)nc(C3CN(C(=O)C(C)C)CCO3)c2)s1` (configuration not stated): the “Percent Effect” value was found to be 1.783%.
In the case of `N#Cc1cn[nH]c1NCc1cc(Br)ccc1O`, the “Percent Effect” value is reported as -2.668%.
The result for `CNC(=O)C1CCN(C(=O)NCc2ccc(-c3ccn[nH]3)cc2)CC1` reads -24.99%; that for `CCOC1CCN(C(=O)c2c(Cl)c3ccccc3n2C)CC1`, 55.05%; that for `Cc1cccc(=O)n1CCC(=O)N1CC[C@@](O)(C2CCC2)[C@H](C)C1`, 13.12%.
`CC1CCN(c2ncc(-c3ccccc3F)c(-c3nccn3C)n2)CC1`: the “Percent Effect” value was -10.24%.
To `Cc1cc(C(=O)Nc2n[nH]c(C3CC3)n2)c2c(C)nn(C)c2n1` belongs 11.85%; to `Cc1ccc(-c2nc(CN3C[C@@H](C)NC[C@@H]3C)c(C)o2)s1`, 12.13%; to `CCCn1nnnc1CN(C)C(C)c1ccc(C)cc1` (configuration not stated), 18.09%.
Take `Cn1ccnc1CN1CCCN(C(=O)c2cccc(CC#N)c2)CC1`: the “Percent Effect” value was found to be -5.317%.
Take `Cc1cc(C)nc(N2CCC(Cn3cc(C(N)=O)cn3)CC2)n1`: the “Percent Effect” value stood at -23.62%.
As to `Cn1cc(-c2c(C#N)c(N)nc3c2CCc2[nH]ccc2-3)cn1`, the “Percent Effect” value amounted to 95.48%.
The result for `Cc1cc(N2CCC(CC(N)=O)CC2)nc(-c2ccncc2)n1` reads 23.93%; that for `Cc1nonc1CNC(=O)C(C)Oc1ccccc1F` (configuration not stated), 47.11%.
Regarding `CCN1CCN(c2nsc(-c3cccnc3)c2C#N)CC1`, the “Percent Effect” value is on record as 8.063%.
As to `O=S1(=O)CCC(S(=O)(=O)c2cccc(S(=O)(=O)N3CCCC3)c2)C1` (configuration not stated), the “Percent Effect” value was 4.254%.
Regarding `Br.O=C(O)c1csc(NCCc2ccccc2)n1`, the “Percent Effect” value worked out at 71.03%.
The result for `COc1cccc(C(=O)NS(=O)(=O)c2cc(Cl)sc2Cl)c1OC(F)F` reads 16.97%.
With `CN1C(=O)[C@H](OC(N)=O)[C@@H](C(=O)Nc2ccccc2)C12CCNCC2`, the “Percent Effect” value is recorded as -56.88%.
The result for `CCn1cc(-c2cc(C(F)(F)F)nc(NC3CCCC3)n2)c(C)n1` reads 101.8%; that for `Clc1ccc(C2(CNC3=NCCN3)CC2)cc1.I`, -15.81%; that for `CCN(C)S(=O)(=O)N1CCCC(c2nc(-c3ccccc3)c[nH]2)C1` (configuration not stated), -4.787%.
The result for `CCOC(C)c1nc(Cn2cc(C)cn2)cs1` (configuration not stated) reads 25.14%; that for `CN1CCN(C(=O)c2nnc3ccc(Cl)cc3n2)CC1`, 64.7%; that for `CC1CN(c2ccc(NC(=O)Cn3cccn3)cc2)CCO1` (configuration not stated), -5.599%.
Turning to `CN1CCCC1CCNC(=O)c1ccccc1-n1cc(CN)cn1` (configuration not stated), the “Percent Effect” value came to 7.916%.
Take `O=C(O)C(F)(F)F.O=C([C@H]1C[C@H]2OCC[C@H]2N(Cc2ccccn2)C1)N1CCCCO1`: the “Percent Effect” value was -19.88%.
For `CNC(=O)C1CN(C)CCN(C(=O)CCn2nnc3ccccc32)C1` (configuration not stated), the “Percent Effect” value is given as 37.61%.
With `CC(C)Nc1oc(-c2ccc(S(=O)(=O)N(C)C)o2)nc1C#N`, the “Percent Effect” value stood at -45.52%.
For `CCOc1cccc(COC(=O)c2ccc(F)cn2)n1`, the “Percent Effect” value is given as 26.62%.
On to `CCc1nc(CNc2nc3c(s2)c(C)nn3C)cs1`, for which the “Percent Effect” value amounted to 82.51%.
`Cc1cc(C(F)(F)F)nc(CNc2cc(C)nc3cc(C)nn23)n1`: the “Percent Effect” value is on record as 13.97%.
